The panel holds about 83,000 compounds, 20% with a hit somewhere; the sample as a whole holds those more often.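 Negative percent growth values reflect cell death: -40 means 40% of the cells present at the start died, and -100 means all died.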 Unmarked numbers belong to inactive results. Activity calls are given as the source filed them.

This assay concerns A498 renal. The assay can be described thus: NCI-60 one-dose screen, 48 h (100 = growth as untreated, 0 = no growth, -100 = all killed). As to conditions: 10 µM unless noted. How it is done: Growth inhibition of the A498 human tumor cell line is measured as a screen for anti-cancer activity. Cells are grown in 96 well plates and exposed to the test compound for 48 hours. Compounds are tested at a single concentration, which is 10^-5 M for most compounds. The reported endpoint is percent growth (GI% or GIPRCNT), where numbers from 0 - 100% represent growth inhibition, and numbers from -100% - 0 represent cell death. For example, a value of 40 represents 60% growth inhibition. A value of 0 means no net growth occurred over the course of the experiment. A value of -40 indicates 40% of cells at the beginning of the experiment died by the end of the experiment. A value of -100 means all cells are dead at the end of the experiment.
NCI-60 Human Tumor Cell Lines Screen was performed using the standard one-dose NCI protocol, which is described in more detail at https://dtp.cancer.gov/discovery_development/nci-60/default.htm.
Compounds with GIPRCNT values below 10 were considered active. Activity score was based on GIPRCNT using the following formula: […]
Score is 0 for GIPRCNT values of 100 or above, 50 for GIPRCNT values of 0, and 100 for GIPRCNT values of -100.
As for `COc1ccc(-c2nn(-c3ccc(Cl)cc3)cc2-c2nc3ccccc3[nH]2)cc1`, the growth was 100%.
Then `COc1ccc(CN2c3ccccc3Oc3ccccc32)cc1O`, with 106%; and `CN(C)CCN1C(=O)c2cccc3c(N)ccc(c23)C1=O`, with 65.6%; and `C=CC(=O)Nc1cccc(-c2nc(SC)nc(Nc3cccc(OC)c3)c2C#N)c1`, with 9.73% (active).
Then `O=C(CN1CCCCC1)Nc1ccc2oc(=O)ccc2c1`, with 106%.
In the case of `CN(C)[C@@H]1C(=O)C(C(=O)NCc2nc3[nH]cnc(=S)c3[nH]2)=C(O)[C@@]2(O)C(=O)C3=C(O)c4c(O)cccc4[C@@](C)(O)[C@H]3C[C@@H]12`, the growth was 101%.
For the molecule `CCc1nc(N)nc(N)c1C#CC(C)c1ccc(-c2ccncc2)cc1Cl` (stereo not given), the growth was 22.7%.
Regarding `CC(=O)O[C@H]1CC[C@]2(C)[C@H]3CC=C4[C@@H]5CC(C)(C)CC[C@]5(C(=O)NCCNCCN)CC[C@@]4(C)[C@]3(C)CC[C@H]2C1(C)C`, the growth is 38.6%.
On to `CCN1CCN(c2nc(NCCNc3ccnc4cc(Cl)ccc34)c3ccccc3n2)CC1`, for which the growth is 77.1%.
Then `CCOc1cc2ncc(C#N)c(Nc3ccc(OCc4cccc(F)c4)c(Cl)c3)c2cc1NC(=O)CC1CCSS1` (stereo not given), with 64%; and `CCc1nc(N)nc(N)c1C#CC(C)c1cc(-c2ccnc(C)c2)c2oc(C)nc2c1` (stereo not given), with 10.8%; and `CC(=O)OCCC/C(=C/c1cc2ccccc2c2ccccc12)[N+](=O)[O-]`, with -80.1% (active).
On to `Cc1cc(C)nc(SC2=C(Nc3cccc(Cl)c3C)C(=O)N(Cc3ccccc3)C2=O)n1`, for which the growth was 40.1% [30 µM].
As to `Cn1c(O)c(N=NC(=O)c2cc(-c3ccccc3)on2)c2ccccc21`, the growth was 85.8%.
In the case of `CCC#CC[C@H](O)C/C=C1/C(=O)C=C[C@@H]1C/C=C\CCCC(=O)OC`, the growth was 95.7%.
Turning to `N#Cc1c(N)n(CCNC(=O)c2ccccc2)c2nc3ccccc3nc12`, the growth is 135%.
As to `C=CC(=O)Nc1cccc(-c2nc(SC)nc(Nc3ccccc3OC)c2C#N)c1`, the growth is 61.4%.
As to `COc1ccc(C(=O)c2sc3nc(C)cc(C)c3c2N)cc1OC`, the growth was 87.5%.
Take `Cc1ccccc1COc1ccc(-c2ccnn2-c2ccc(Cl)cc2)cc1`: the growth was 57.5%.
The value for `Nc1ccc(-c2cc3c(Nc4ccc(Oc5cccc(C(F)(F)F)c5)c(Cl)c4)ncnc3s2)cc1` was 89.5%.
Then `CC[C@]1(O)C[C@@H]2CN(CCc3c([nH]c4ccccc34)[C@@](C(=O)OC)(c3cc4c(cc3OC)N(C)[C@H]3[C@@](O)(C(N)=O)[C@H](O)[C@]5(CC)[C@@H]6C[C@@H]6CN6CC[C@]43[C@@H]65)C2)C1`, with -7.44% (active); and `CCCCC[C@H]1C/C=C2/C(=O)C=C[C@@H]2C/C=C\CCCC(=O)O1`, with -61.1% (active); and `Cc1cc(N2CCOCC2)nc(N[C@@H]2CCC[C@H](Nc3ccnc4cc(Cl)ccc34)C2)n1`, with 35.1%.
Turning to `O=C1c2ccccc2C(=O)c2c1ccc1[nH]c(-c3cccs3)nc21`, the growth is 96.5%.
Consider `C=C1C(=O)O[C@H]2[C@H]1CC/C(COC(=O)NCc1ccc(OC)c(OC)c1)=C\CC[C@@]1(C)O[C@@H]21`, for which the growth is 86.9%.
The value for `O=C(COc1cccc(/C=C2\COc3ccccc3C2=O)c1)Nc1nccs1` was 102%; that for `O=C(N=Nc1c(O)[nH]c2ccc(Br)cc12)c1cc(-c2ccccc2)on1` was 77.6%; that for `O=C(N=Nc1c(O)[nH]c2ccccc12)c1cc(-c2ccccc2)on1` was 103%.
For the molecule `COc1ccc(-c2nc(SCC(=O)Nc3ccc(C(=O)/C=C/c4ccc(Cl)cc4)cc3)[nH]c(=O)c2C#N)cc1`, the growth is 101%.
For the molecule `O=C1NC(=Nc2ccc(O)cc2)S/C1=C\c1cccc(Cl)c1`, the growth is 50.1%.
On to `CCN(CC)S(=O)(=O)c1ccc(OC)c(NC(=O)c2[nH]c(C)c3c2CCCCC3=O)c1`, for which the growth was 15.1%.
Regarding `CC(=O)c1cc2c(N)c(C(=O)Nc3cccc(F)c3C)sc2nc1C`, the growth is 43%.
The value for `COc1cc(-c2nn(C)nc2-c2cc3ccccc3s2)cc(OC)c1OC` was 1.32% (active); that for `COc1cc2c(cc1O)CC[C@@H]1[C@@H]2CC[C@]2(C)[C@@H](NCCN(C)C)CC[C@@H]12` was -79.3% (active); that for `COc1cc2c(cc1O)CC[C@@H]1[C@@H]2CC[C@]2(C)[C@@H](OCCN(C)C)CC[C@@H]12` was 40.3%.
Then `O=C1/C(=C/c2ccccc2)SC(=S)N1CCc1ccc(O)cc1`, with 92.1%; and `CC(C)n1c(/C=C/[C@@H](O)C[C@@H](O)CC(=O)O)c(-c2ccc(F)cc2)c2ccccc21`, with -21.3% (active).
The value for `COc1cc2nc(N3CCCC3)nc(NCC3CCCCC3)c2cc1OC` was -3.66% (active); that for `CNC(=O)c1cc(Oc2ccc(NC(=O)Nc3ccc(Cl)c(SC)c3)c(F)c2)ccn1` was 41.3%; that for `Nc1ccn(-c2ccc(Br)cc2)c(=O)n1` was 99.5%.

The values above are taken from PubChem BioAssay (NCI).
